Test results taken from the supplement of paper PMC9135407.
Values joined by “and” are separate entries in the source; they are usually repeats but may differ in a detail not shown here. Equal values may be shown once. Where a name gives a salt, the structure may show the parent alone. About 620 (11%) of roughly 5,800 compounds showed activity. The sample holds actives, similar compounds and a random draw of the others, so the mix is not that of the screen. Values without a mark were called inactive.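 How the source made its calls: active = score above a cut-off or among the top three wells of a plate; in these data no inactive exceeds 0.85.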

Tested on: primary human hepatic stellate cells (donor 1)
Experiment: scaled lipid accumulation score (0 = DMSO-like, 1 = nortriptyline-like); higher = stronger HSC inactivation (lipid re-accumulation), active = hit call of the paper
Conditions: 48 h
[1] = library stock concentration: 1 mM
[2] = library stock concentration: 3.33 mM
[3] = library stock concentration: 10 mM
[4] = library stock concentration: 80 uM
[5] = library stock concentration: 400 uM
[6] = library stock concentration: 2 mM

CCCCCCCCCCCCCCCCOC[C@H](COP(=O)([O-])OCCCCCC[N+](C)(C)C)OC(C)=O [Hexanolamino PAF C-16]
scaled lipid accumulation score [1]: ≤ 0

Cc1ccc(-n2[nH]c(C)c(N=Nc3cccc(-c4cccc(C(=O)O)c4)c3O)c2=O)cc1C [Eltrombopag]
scaled lipid accumulation score [2]: 0.081 | scaled lipid accumulation score [3]: 0.077

COc1cccc2cc(-c3nc([C@H]4CC[C@H](C(=O)O)CC4)n4ncnc(N)c34)[nH]c12
scaled lipid accumulation score [4]: ≤ 0 | scaled lipid accumulation score [5]: 0.061 | scaled lipid accumulation score [6]: ≤ 0 | scaled lipid accumulation score [2]: 0.043 | scaled lipid accumulation score [3]: ≤ 0

C[C@H]1C[C@@H]2[C@H]([C@@H](O)C[C@@]3(C)[C@H]2CC[C@]3(O)C(=O)COC(=O)CCC(=O)O)[C@@]2(C)C=CC(=O)C=C12 [Methylprednisolone sodium succinate]
scaled lipid accumulation score (library stock concentration: 4 mM): 0.015

N#CSc1cc(SC#N)c(N)nc1N
scaled lipid accumulation score [2]: 0.46 | scaled lipid accumulation score [3]: 0.53

NC(Cn1ccc(=O)c(O)c1)C(=O)O (stereo not given) [Mimosine]
scaled lipid accumulation score: ≤ 0 | scaled lipid accumulation score [3]: ≤ 0

CCCCC[C@H](O)/C=C/[C@H]1CC[C@H](O)[C@@H]1CCCCCCC(=O)O [11-deoxy Prostaglandin F1.alpha.]
scaled lipid accumulation score [1]: ≤ 0

CCCCC(C)(C)[C@H](O)/C=C/[C@H]1CCC(=O)[C@@H]1C/C=C\CCCC(=O)O [11-deoxy-16,16-dimethyl Prostaglandin E2]
scaled lipid accumulation score [1]: 0.098

Cl.OCCN1CCN(CC/C=C2/c3ccccc3Sc3ccc(Cl)cc32)CC1 [Zuclopenthixol hydrochloride]
scaled lipid accumulation score: 0.995 (active)

CN1CCN(CC/C=C2\c3ccccc3Sc3ccc(S(=O)(=O)N(C)C)cc32)CC1 [Thiothixene]
scaled lipid accumulation score (library stock concentration: 4.5 mM): 0.856 (active)

Cl.Cl.OCCN1CCN(CC/C=C2/c3ccccc3Sc3ccc(C(F)(F)F)cc32)CC1 [cis-(Z)-Flupenthixol dihydrochloride]
scaled lipid accumulation score [3]: 1.01 (active)

CN1CCN(CC/C=C2/c3ccccc3Sc3ccc(S(=O)(=O)N(C)C)cc32)CC1 [Thiothixene]
scaled lipid accumulation score [3]: 0.435

CN1CCN(CC/C=C2/c3ccccc3Sc3ccc(S(=O)(=O)N(C)C)cc32)CC1
scaled lipid accumulation score [3]: 0.722

CN1CCN(CCCN2c3ccccc3Sc3ccc(S(=O)(=O)N(C)C)cc32)CC1 [Thioproperazine dimesylate]
scaled lipid accumulation score: 0.733

CCCCC[C@H](O)C/C=C1/C(=O)C=C[C@@H]1C/C=C\CCCC(=O)O [D12-Prostaglandin J2]
scaled lipid accumulation score [1]: ≤ -0.021

CC(=N)NCc1cccc(CN)c1 [1400W dihydrochloride]
scaled lipid accumulation score [3]: ≤ -0.006

Cc1oc(S(=O)(=O)N2CCCCC2)cc1NC(=O)Nc1ccccc1
scaled lipid accumulation score [1]: ≤ 0

Cc1cc(/N=N/c2cc(S(=O)(=O)O)c(C)cc2C)c(N)cc1O [Ischemin]
scaled lipid accumulation score [4]: ≤ 0 | scaled lipid accumulation score [5]: ≤ 0 | scaled lipid accumulation score [6]: ≤ 0 | scaled lipid accumulation score [3]: ≤ 0

COC(=O)CC(NC(=O)C(C)NC(=O)C(NC(=O)OCc1ccccc1)C(C)C)C(=O)CF (stereo not given)
scaled lipid accumulation score [2]: ≤ 0 | scaled lipid accumulation score [3]: 0.101

Cc1cc(C)c(S(=O)(=O)Nc2ccccc2C(F)(F)F)c(C)c1
scaled lipid accumulation score [3]: 0.002

CC/C=C\C/C=C\C/C=C\C/C=C\C/C=C\CCCC(=O)O [Eicosapentaenoic Acid]
scaled lipid accumulation score [1]: 0.001

CC/C=C\C/C=C\C/C=C\C/C=C\C/C=C\CCCC(=O)O [Eicosapentaenoic acid (20:5 n-3)]
scaled lipid accumulation score [1]: 0.009

CCCC[C@H](CCC(=O)O)NC(=O)CCCCCCc1ccccc1
scaled lipid accumulation score [1]: ≤ 0

CCCCCCCCCCCCCCCC(=O)OCC(COP(=O)(O)O)OC(=O)CCCCCCCCCCCCCCC (stereo not given) [Dipalmitoylphosphatidic acid]
scaled lipid accumulation score [1]: ≤ -0.021

CC1(C)CCC(c2ccc(Cl)cc2)=C(CN2CCN(c3ccc(C(=O)NS(=O)(=O)c4ccc(N[C@H](CCN5CCOCC5)CSc5ccccc5)c(S(=O)(=O)C(F)(F)F)c4)cc3)CC2)C1 [ABT-263 (Navitoclax)]
scaled lipid accumulation score [2]: 0.024 | scaled lipid accumulation score [3]: 0.048

Cc1cnc(Nc2ccc(F)cc2Cl)nc1-c1c[nH]c(C(=O)N[C@H](CO)c2cccc(Cl)c2)c1
scaled lipid accumulation score [4]: ≤ -0.001 | scaled lipid accumulation score [5]: ≤ -0.001 | scaled lipid accumulation score [6]: ≤ -0.001 | scaled lipid accumulation score [3]: ≤ -0.001

CC(C)c1cc(-c2n[nH]c(=O)n2-c2ccc3c(ccn3C)c2)c(O)cc1O [Ganetespib] [listing 1 of 2 here]
scaled lipid accumulation score [6]: 0.915 (active) | scaled lipid accumulation score [3]: 0.885 (active)

Cc1cc(NC(=O)Nc2ccc3c(ccn3C)c2)sn1
scaled lipid accumulation score [3]: 0.129

CC(C)c1cc(-c2n[nH]c(=O)n2-c2ccc3c(ccn3C)c2)c(O)cc1O [Ganetespib] [listing 2 of 2 here]
scaled lipid accumulation score [4]: 0.602 | scaled lipid accumulation score [5]: 0.802

CC(C)c1cc(-c2n[nH]c(=O)n2-c2ccc3c(ccn3C)c2)c(O)cc1O [Ganetespib (STA-9090)]
scaled lipid accumulation score [2]: 0.691 | scaled lipid accumulation score [3]: 0.649

CCCCCCCCCCCCCCP(=O)(O)O [Tetradecyl Phosphonate]
scaled lipid accumulation score [1]: ≤ 0

CN(C)C(=O)[C@H](O)[C@H](Cc1ccccc1)NC(=O)c1cc2cc(Cl)ccc2[nH]1
scaled lipid accumulation score [2]: 0.007 | scaled lipid accumulation score [3]: ≤ 0 and 0.127

C[C@@H]1CN(CCCn2c3ccccc3c3ccccc32)C[C@H](C)N1.Cl.Cl [Rimcazole dihydrochloride]
scaled lipid accumulation score [3]: 1.34 (active)

O=c1[nH]c2ccccc2n1CCCN1CCN(C(c2ccccc2)c2ccccc2)CC1 [Oxatomide]
scaled lipid accumulation score (library stock concentration: 4.7 mM): 0.191

Cc1ccc2c(=O)c3ccccc3n(CCCN)c2c1C
scaled lipid accumulation score [3]: 0.501

COc1ccccc1C1(O)CCN(CCCn2c3ccccc3c3ccccc32)CC1 [NNC 05-2090 hydrochloride]
scaled lipid accumulation score [3]: 0.491

CCCCCCCCNC(=O)Cc1c(C)n(C(=O)c2ccc(Cl)cc2)c2ccc(OC)cc12 [Indomethacin N-octyl amide]
scaled lipid accumulation score [1]: ≤ 0

O=C(O)/C=C/CCCCCCCCC(=O)O [Traumatic Acid]
scaled lipid accumulation score [1]: ≤ 0

O=C1Nc2ccc(I)cc2C1=Cc1cc(Br)c(O)c(Br)c1
scaled lipid accumulation score [2]: ≤ 0 | scaled lipid accumulation score [3]: 0.083

CCCCCCCC(=O)CC[C@@H]1[C@@H](C/C=C\CCCC(=O)O)[C@@H](O)C[C@H]1O [Unoprostone]
scaled lipid accumulation score [1]: ≤ 0

O=C(O)CCC/C=C\C[C@@H]1[C@@H](/C=C/C(=O)COc2cccc(C(F)(F)F)c2)[C@H](O)C[C@@H]1O [15-keto Fluprostenol]
scaled lipid accumulation score [1]: ≤ 0

COc1ccc(-n2nc(C(N)=O)c3c2C(=O)N(c2ccc(N4CCCCC4=O)cc2)CC3)cc1 [Apixaban]
scaled lipid accumulation score [2]: ≤ 0 | scaled lipid accumulation score [3]: ≤ 0

O=c1onc2cnc3ccccc3n12
scaled lipid accumulation score [3]: 1.01 (active)

CC(C)CCC[C@@H](C)[C@H]1CC[C@H]2[C@@H]3CC(=O)[C@@]4(O)C[C@@H](O)CC[C@]4(C)[C@H]3CC[C@]12C [5.alpha.-hydroxy-6-keto Cholesterol]
scaled lipid accumulation score [1]: ≤ 0

O=C(O)c1ccccc1 [Benzoic Acid]
scaled lipid accumulation score [2]: ≤ 0 | scaled lipid accumulation score [3]: 0.005

O=c1c2ccccc2oc2ccccc12 [Xanthone]
scaled lipid accumulation score [2]: ≤ 0 | scaled lipid accumulation score [3]: ≤ 0

O=c1c(-c2ccccc2)c1-c1ccccc1 [diphenylcyclopropenone]
scaled lipid accumulation score [3]: 1.25 (active)

O=C(O)c1ccccc1 [Benzoic acid]
scaled lipid accumulation score (library stock concentration: 16.4 mM): ≤ 0

Cc1ccccc1N1CCN(S(=O)(=O)C[C@]23CC[C@H](C[C@@H]2NC(=O)[C@@H](N)CCS(C)(=O)=O)C3(C)C)CC1 [L-368,899 hydrochloride]
scaled lipid accumulation score [3]: 0.107

O=P(O)(O)OC1[C@H](OP(=O)(O)O)[C@H](O)C(O)[C@H](O)[C@H]1OP(=O)(O)O (stereo partly drawn) [D-myo-Inositol-1,2,6-triphosphate (sodium salt)]
scaled lipid accumulation score [1]: 0.004

CCNC(=O)C1=C(c2ccc(OC)cc2)C(=C2C=C(Cl)C(O)=CC2=O)NN1
scaled lipid accumulation score [3]: 0.897 (active)

CCNC(=O)c1[nH]nc(-c2cc(Cl)c(O)cc2O)c1-c1ccc(OC)cc1
scaled lipid accumulation score [2]: 0.6

N=C(N)SCCC[C@H](N)C(=O)O [Thioarginine (hydrobromide)]
scaled lipid accumulation score [1]: ≤ 0

NCC(O)CC(=O)O (stereo not given) [Aminohydroxybutyric acid]
scaled lipid accumulation score [3]: 0.017

CNC(=O)c1nn(C)c2c1C(C)(C)Cc1cnc(Nc3ccc(N4CCN(C)CC4)cc3)nc1-2
scaled lipid accumulation score [2]: 0.148 | scaled lipid accumulation score [3]: ≤ 0

CN1CCN(c2ccc(OC(F)(F)F)c(Nc3ncc4c(n3)-c3c(c(C(N)=O)nn3CCO)CC4)c2)CC1 [listing 1 of 2 here]
scaled lipid accumulation score [3]: 0.879 (active)

CN1CCN(c2ccc(OC(F)(F)F)c(Nc3ncc4c(n3)-c3c(c(C(N)=O)nn3CCO)CC4)c2)CC1 [listing 2 of 2 here]
scaled lipid accumulation score [4]: ≤ 0 | scaled lipid accumulation score [5]: ≤ 0 | scaled lipid accumulation score [6]: 0.15 | scaled lipid accumulation score [2]: ≤ -0.009 | scaled lipid accumulation score [3]: 0.668

COc1cc(Br)c(S(=O)(=O)Nc2ccc(Cl)c(O[C@@H]3CCN(C)C3)c2)cc1OC
scaled lipid accumulation score [3]: 0.116

COc1cc2c(cc1OC)[C@@H]1C(=O)c3ccc4c(c3O[C@@H]1CO2)C=CC(C)(C)O4 [Deguelin(-)]
scaled lipid accumulation score [3]: ≤ 0

CCCCCCCCCCCCC/C=C/[C@@H](O)[C@H](CO)NC(=O)CCCCCCC [C-8 Ceramide]
scaled lipid accumulation score [1]: ≤ 0

CCCCCCCCCCCCC/C=C/[C@@H](O)[C@H](CO)NC(=O)CCCCCCC [C8 Ceramide]
scaled lipid accumulation score [1]: ≤ -0.021

CCOC(=O)[C@@H](C)Oc1cccc2c(=O)n(CC(=O)Nc3ccc4c(c3)OCCO4)ccc12
scaled lipid accumulation score [3]: 0.249
